These results are taken from PubChem BioAssay (NCI).

The panel holds about 83,000 compounds, 20% with a hit somewhere; the sample as a whole holds those more often.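 Plates (96-well) were seeded with cells, treated with compound at one concentration, and incubated for 48 hours before percent growth was determined.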 Calls of active or inactive are those of the source. Rule for the calls: active = growth percent below 10; inactive = the rest.

Some test systems named below: NCI-H23 lung; NCI-H226 lung; NCI-H322M lung; NCI-H460 lung; HOP-92 NSCLC; NCI-H522 lung; A549/ATCC NSCLC; 786-0 renal; COLO 205 colon; HOP-62 NSCLC.
Assay in all cases: NCI-60 one-dose screen, 48 h (100 = growth as untreated, 0 = no growth, -100 = all killed)
Common to all, as to conditions: 10 µM unless noted

For `CCCOC(=O)N[C@H]1CCc2c(Br)c(OC)c(OC)c(OC)c2-c2ccc(SC)c(=O)cc21`, the growth in the assay on NCI-H23 lung was 26.9% (inactive); in the assay on NCI-H226 lung it was 15.4% (inactive); in the assay with NCI-H322M lung, 34.6% (inactive); in the assay with NCI-H460 lung, -18.1% (active); in the assay on HOP-92 NSCLC it was -3.98% (active); in the assay on NCI-H522 lung, 8.5% (active). Also, the growth was 18.2% (inactive) in the assay on A549/ATCC NSCLC, 1.42% (active) with 786-0 renal and -31.9% (active) in the assay with COLO 205 colon.
As to `CCN(CC)c1ccc2c(c1)OC(N)=C(C#N)C2c1cc(OC)c2c(c1)OCO2` (stereo not given), the growth in the assay with NCI-H23 lung is 17.8% (inactive); with NCI-H226 lung, 29% (inactive); with NCI-H322M lung, 47.1% (inactive); in the assay on NCI-H460 lung, 3.22% (active); with HOP-92 NSCLC, 38.2% (inactive); in the assay on NCI-H522 lung, -41.7% (active). Besides, the growth with A549/ATCC NSCLC was 19.8% (inactive); with 786-0 renal it was 15.5% (inactive); in the assay with COLO 205 colon it was -42.8% (active).
As to `O=C(CN1CCN(C(=O)c2ccco2)CC1)Nc1ccc(Cl)cc1C(=O)c1ccccc1Cl`, the growth with NCI-H23 lung was 85.3% (inactive); in the assay with NCI-H226 lung, 95.1% (inactive); in the assay with HOP-62 NSCLC, 105% (inactive); in the assay on NCI-H460 lung it was 104% (inactive); in the assay with HOP-92 NSCLC, 73.9% (inactive); in the assay on NCI-H522 lung, 67.7% (inactive). Moreover, the figures for the growth with A549/ATCC NSCLC and with 786-0 renal were 77.2% (inactive) and 95.8% (inactive), respectively.
As to `CO[C@H]1CC[C@@]2(C)C(=CC[C@@H]3[C@@H]2CC[C@]2(C)C(=O)C(=O)C[C@@H]32)C1`, the growth in the assay on NCI-H23 lung is 99.5% (inactive); in the assay on NCI-H226 lung it was 96.1% (inactive); in the assay on NCI-H322M lung, 120% (inactive); with NCI-H460 lung, 102% (inactive); in the assay with HOP-92 NSCLC it was 83.7% (inactive); in the assay with NCI-H522 lung, 98% (inactive). Also, the results for the growth in the assay with A549/ATCC NSCLC, in the assay with 786-0 renal and in the assay with COLO 205 colon were 111% (inactive), 107% (inactive) and 118% (inactive), respectively.
As for `COC(=O)[C@H](C[C@H](Cc1ccccc1)NC(=O)c1csc([C@@H](C[C@H](C(C)C)N(C)C(=O)[C@@H](NC(=O)[C@H]2CCCCN2C)C(C)C)OC(C)=O)n1)NC(=O)OCc1ccccc1`, the growth was 30.2% [8.5 µM] (inactive) in the assay on NCI-H23 lung; -42.6% [8.5 µM] (active) with NCI-H226 lung; 44.7% [8.5 µM] (inactive) in the assay on NCI-H322M lung; 5.67% [8.5 µM] (active) with NCI-H460 lung; 28.2% [8.5 µM] (inactive) in the assay on HOP-92 NSCLC; -30.4% [8.5 µM] (active) with NCI-H522 lung. Also, the growth in the assay with A549/ATCC NSCLC is 18.8% [8.5 µM] (inactive); in the assay with 786-0 renal, 15.2% [8.5 µM] (inactive); in the assay on COLO 205 colon, -53.3% [8.5 µM] (active).
`Nc1c(F)cc(-c2nc3cc(F)ccc3[se]2)cc1F`: the growth in the assay with NCI-H23 lung was 49.4% (inactive); in the assay on NCI-H226 lung, -11.3% (active); in the assay on NCI-H322M lung it was 70.8% (inactive); with NCI-H460 lung, 14.5% (inactive); in the assay with HOP-92 NSCLC, 74.8% (inactive); in the assay with NCI-H522 lung, 84.8% (inactive). For the same molecule, the figures for the growth in the assay with A549/ATCC NSCLC, in the assay with 786-0 renal and in the assay with COLO 205 colon were 46.5% (inactive), 104% (inactive) and 13.4% (inactive), respectively.
As for `COC(=O)CCc1c[nH]c2ccc(N(CCCl)CCCl)cc12`, in the assay with NCI-H322M lung, the growth is 95.1% (inactive).
Consider `COC(=O)[C@@H](C)C[C@H](Cc1ccccc1)NC(=O)c1csc([C@@H](C[C@H](C(C)C)N(C)C(=O)[C@@H](NC(=O)[C@H]2CCCCN2C)C(C(F)(F)F)C(F)(F)F)OC(C)=O)n1`, for which the growth with NCI-H322M lung is 37% (inactive).
`CC[C@H](C)[C@H](NC(=O)[C@H]1CCCCN1C)C(=O)N(C)[C@H](CC(=O)c1nc(C(=O)N[C@@H](Cc2ccccc2)C[C@H](C)C(=O)O)cs1)C(C)C`: the growth in the assay with NCI-H23 lung was 93.2% (inactive); in the assay on HOP-62 NSCLC, 77% (inactive); in the assay with NCI-H460 lung, 91% (inactive); in the assay on HOP-92 NSCLC, 49% (inactive); in the assay with NCI-H522 lung, -9.54% (active); in the assay with 786-0 renal, 89.7% (inactive). Also, the growth with COLO 205 colon was 82.8% (inactive).
For the molecule `C#C[C@]1(OC(=O)CCCCCC)CC[C@H]2[C@@H]3CCC4=CC(=O)CC[C@@H]4[C@H]3CC[C@@]21C`, the growth with NCI-H23 lung is 19% (inactive); with NCI-H322M lung it was 49.5% (inactive); in the assay with HOP-62 NSCLC, 35.5% (inactive); in the assay on NCI-H460 lung, 21.2% (inactive); with HOP-92 NSCLC, 58.6% (inactive); in the assay with NCI-H522 lung, 20.5% (inactive). Moreover, the figures for the growth with A549/ATCC NSCLC, with 786-0 renal and with COLO 205 colon were 46.1% (inactive), 56.5% (inactive) and 29.3% (inactive), respectively.
As for `COc1cccc(/C=C/[N+](=O)[O-])c1`, the growth was 43.3% (inactive) with NCI-H23 lung; 88.8% (inactive) in the assay on NCI-H322M lung; 89.9% (inactive) with HOP-62 NSCLC; 100% (inactive) in the assay on NCI-H460 lung; 78.9% (inactive) in the assay on HOP-92 NSCLC; 63.2% (inactive) in the assay with NCI-H522 lung. Also, the growth in the assay on A549/ATCC NSCLC is 61.2% (inactive); in the assay with 786-0 renal, 54.6% (inactive); in the assay on COLO 205 colon, 19.5% (inactive).
On to `CCCCCCCOC(C(=O)OCCN(CC)CC)(c1ccccc1)c1ccccc1`, for which the growth in the assay on NCI-H23 lung was 87.7% (inactive); with NCI-H322M lung, 98.7% (inactive); with HOP-62 NSCLC it was 89.6% (inactive); in the assay on NCI-H460 lung, 84.4% (inactive); with HOP-92 NSCLC, 67.6% (inactive); with NCI-H522 lung it was 73.4% (inactive). In addition, the values for the growth with A549/ATCC NSCLC and with 786-0 renal were 90.8% (inactive) and 65.8% (inactive), respectively.
Consider `CCCCCC1(CCBr)C(=O)NC(=O)NC1=O`, for which the growth with NCI-H23 lung was 109% (inactive); in the assay with NCI-H322M lung, 118% (inactive); in the assay on HOP-62 NSCLC, 107% (inactive); in the assay with NCI-H460 lung it was 108% (inactive); in the assay with HOP-92 NSCLC, 85.1% (inactive); in the assay with NCI-H522 lung, 100% (inactive). Further, the values for the growth in the assay with A549/ATCC NSCLC, in the assay on 786-0 renal and with COLO 205 colon were 98.3% (inactive), 95.9% (inactive) and 110% (inactive), respectively.
For the molecule `[Cl][Hg][c]1cc[c]([Hg][Cl])o1`, the growth in the assay on NCI-H23 lung was 63.5% (inactive); in the assay with NCI-H322M lung, 96.9% (inactive); with NCI-H460 lung, 68.6% (inactive); in the assay on HOP-92 NSCLC, -29.1% (active); in the assay on NCI-H522 lung, 2.99% (active); in the assay on A549/ATCC NSCLC it was 88.4% (inactive). Also, the growth in the assay with 786-0 renal was -74.8% (active); in the assay on COLO 205 colon, 6.94% (active).
As for `CC1CN1CCCCN1CC1C` (stereo not given), the growth in the assay with NCI-H23 lung was 109% (inactive); in the assay with NCI-H322M lung, 101% (inactive); with HOP-62 NSCLC, 109% (inactive); in the assay on NCI-H460 lung it was 104% (inactive); with HOP-92 NSCLC it was 88.2% (inactive); with NCI-H522 lung it was 66.4% (inactive). For the same molecule, the growth in the assay with 786-0 renal was 103% (inactive); in the assay with COLO 205 colon it was 115% (inactive).
In the case of `COc1cc2c(cc1OCCCCn1c(-c3cccs3)nc3ccccc31)N=C[C@@H]1CCCN1C2=O`, the growth is -37.9% (active) in the assay with NCI-H23 lung; -30.5% (active) in the assay with NCI-H322M lung; 17.7% (inactive) with HOP-62 NSCLC; -4.31% (active) with NCI-H460 lung; -64.6% (active) in the assay on HOP-92 NSCLC; -27.4% (active) in the assay on NCI-H522 lung. Moreover, the growth in the assay on A549/ATCC NSCLC is -7.19% (active); in the assay on 786-0 renal it was 1.78% (active); in the assay on COLO 205 colon, -73.5% (active).
With `CC[C@H](C)[C@H](NC(=O)[C@H]1CCCCN1C)C(=O)N(C)[C@H](CCc1nc(C(=O)N[C@@H](Cc2ccccc2)C[C@H](C)C(=O)OC)cs1)C(C)C`, the growth in the assay on NCI-H23 lung was 31% (inactive); with HOP-62 NSCLC it was 14.3% (inactive); in the assay with NCI-H460 lung, 6.43% (active); in the assay with HOP-92 NSCLC, 12.9% (inactive); in the assay with NCI-H522 lung it was -14.6% (active); in the assay with A549/ATCC NSCLC it was 17% (inactive). Further, the growth with 786-0 renal was 7.3% (active); in the assay with COLO 205 colon it was -64.1% (active).
In the case of `COC(C(=O)[C@@H](O)[C@@H](C)O)[C@@H]1Cc2cc3cc(O[C@H]4C[C@@H](O[C@H]5C[C@@H](O)[C@H](O)C(C)O5)[C@H](O)C(C)O4)c(C)c(O)c3c(O)c2C(=O)[C@H]1O[C@H]1C[C@@H](O[C@H]2C[C@@H](O[C@H]3C[C@@H](O)[C@@H](O)C(C)O3)[C@@H](O)C(C)O2)[C@H](O)C(C)O1` (stereo not given in full), the growth is -0.735% (active) with NCI-H23 lung; 14% (inactive) in the assay with NCI-H322M lung; -4.46% (active) in the assay with HOP-62 NSCLC; 7.75% (active) in the assay on NCI-H460 lung; 13.3% (inactive) in the assay on HOP-92 NSCLC; -23.7% (active) in the assay with NCI-H522 lung. Further, the growth is 2.42% (active) with A549/ATCC NSCLC, -1.51% (active) with 786-0 renal and -43.3% (active) in the assay on COLO 205 colon.
As to `CC1=C(CNO)C2=C(C)C3(CC3)[C@@](C)(O)C(=O)C2=C1`, the growth in the assay with NCI-H23 lung was -24.8% (active); in the assay with NCI-H322M lung it was -15.8% (active); in the assay with HOP-62 NSCLC it was 1.62% (active); with NCI-H460 lung, -0.969% (active); with HOP-92 NSCLC, -19.6% (active); in the assay with NCI-H522 lung, -7.65% (active). The growth in the assay with A549/ATCC NSCLC was -7.8% (active); in the assay with 786-0 renal, -17.5% (active); in the assay on COLO 205 colon, -20.4% (active).
As for `CC(=O)[O][Hg][c]1c(N)c(C)cc(C)c1F`, the growth with NCI-H23 lung was 48.6% (inactive); with HOP-62 NSCLC, 59.5% (inactive); with NCI-H460 lung, 43.8% (inactive); with HOP-92 NSCLC, 12.1% (inactive); with NCI-H522 lung, -42.2% (active); in the assay on A549/ATCC NSCLC it was 84.7% (inactive). Besides, in the assay with 786-0 renal, the growth is -31.7% (active).
